Screening data as filed in PubChem BioAssay.
Compounds with a hit are over-represented: about 6.8% of the library has one in this group of screens.
Pf Dd2 growth: P. falciparum Dd2 growth inhibitors, primary screen, SYBR Green fluorescence, single dose replicates; 72 h; hits give low values; activity change, % at 10 µM; 94,000 tested, 2.3% active; in the data active means activity change below about -80%; inconclusive means no clear call, values can overlap the other calls
C diff HTS: C. difficile growth inhibitors, primary screen, HTS; Clostridium difficile clinical isolate growth, OD600, 24 h; hits give low values; growth activity, negative = inhibition, % at 16 µg/mL (by protocol); 86,000 tested, 0.25% active; AID 1259249, 2017;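 active means mean growth activity at or below -80% and every replicate also at or below -80%; inconclusive means mean at or below -80% but some replicate above -80%; inactive means mean growth activity above -80%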;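 further: 0% = DMSO wells and -100% = levofloxacin 16 µg/mL wells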
T cruzi growth-1: T. cruzi intracellular proliferation inhibitors, primary screen, cell-based, beta-gal Tulahuen parasites, NIH3T3 host, luminescence. inhibition, % at 8.34 µM. T. cruzi beta-gal in NIH3T3, GalScreen luminescence, 90 h. AID 624255, 2012. 77,000 tested, 5.9% active;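 active means mean inhibition above about 93%, with at least 55% of replicates each passing it, limit read from the data, passing the limit was not always enough; inconclusive means only one of those two conditions holds; inactive means neither condition holds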
T cruzi growth-2: T. cruzi intracellular proliferation inhibitors, confirmation, cell-based, NIH3T3 host, beta-gal parasite, luminescence, cherry-pick | shares compounds with T cruzi growth-1 | T. cruzi beta-gal in NIH3T3, GalScreen luminescence, 90 h | inhibition, % at 8.35 µM | 5,600 tested, 72% active | AID 651739, 2012;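 active means mean replicate inhibition above about 95% and at least 55% of replicates individually reaching it, limit read from the data; inconclusive means only one of the two criteria is met; inactive means neither criterion is met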
T cruzi growth-3: inhibitors of intracellular T. cruzi replication, confirmation, NIH3T3 host cells, beta-gal parasites, cherry-pick, set 2. 5,600 tested, 21% active. T. cruzi beta-gal in NIH3T3, GalScreen luminescence, 90 h. shares compounds with T cruzi growth-1. AID 651740, 2012. inhibition, % at 2.09 µM;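 active means mean inhibition above about 95%, with at least 55% of replicates also reaching it, limit read from the data; inconclusive means meets just one of the two conditions; inactive means meets neither condition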;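 further: plate controls were neutral control median for no effect and positive control median for full effect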
3T3 cytotox: cytotoxicity in mouse NIH/3T3 fibroblasts, confirmation, cytotoxicity control for T. cruzi proliferation inhibitor project, cell-based, cherry-pick, single point; shares compounds with T cruzi growth-1; NIH/3T3 viability, CellTiter-Glo ATP luminescence, 90 h; cytotoxicity (signal decrease), % at 8.35 µM; 5,600 tested, 14% active;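 active means mean signal decrease across replicates above about 35% based on untreated-well scatter, with enough replicates individually passing, limit read from the data; inconclusive means no rule stated though some were filed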;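 further: 0% = median of neutral control wells and 100% = median of positive control wells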
NIH3T3 tox 2: NIH/3T3 fibroblast cytotoxicity, confirmation, cytotoxicity control, cell-based, cherry-pick, single point, set 2 | shares compounds with T cruzi growth-1 | NIH/3T3 viability, CellTiter-Glo ATP luminescence, 90 h | inhibition, % at 24.9 µM | 5,600 tested, 56% active;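 active means mean loss of cell viability signal at or above a set limit, and enough replicates individually reaching it; inconclusive means meets only the mean limit or only the replicate share; inactive means meets neither condition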;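 further: 0% = median of neutral control wells and 100% = median of positive control wells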
* = called active by the depositor; ? = inconclusive; / = not tested or not shown.

SMILES | Pf Dd2 growth | C diff HTS | T cruzi growth-1 | T cruzi growth-2 | T cruzi growth-3 | 3T3 cytotox | NIH3T3 tox 2
COc1ccc(S(=O)(=O)N2CCCCN3[C@H](CO)[C@@H](c4ccc(C#CC(C)C)cc4)[C@@H]3C2)cc1 | -16.7 | 0.6 | 95.9* | 101.2* | 74.7 | 20.7 | 19.8
Cc1cccc(S(=O)(=O)N2C[C@H](O)COC[C@H]3O[C@H](CC(=O)Nc4ccc(-c5ccccc5)cc4)CC[C@@H]32)c1 | -21.7 | 5.4 | ? | 104.3* | 74.1 | 23.3 | 99.4*
O=S(=O)(N[C@@H]1CC[C@H](CCn2cc(-c3cccnc3)nn2)O[C@@H]1CO)c1ccccc1 | -9.2 | -2.6 | 21.9 | / | / | / | /
COc1cccc(CNC(=O)C[C@@H]2CC[C@H](NC(=O)C3CCC3)[C@H](CO)O2)c1 | -3.1 | -3.7 | 10.9 | / | / | / | /
Cc1ccc(S(=O)(=O)N(C)C[C@@H]2OCCCC[C@H](C)Oc3ccc(NS(=O)(=O)c4ccc(F)cc4)cc3C(=O)N([C@@H](C)CO)C[C@H]2C)cc1 | -45.0 | 0.9 | 93.0 | / | / | / | /
C[C@@H]1CCCCO[C@@H](CN(C)S(=O)(=O)c2ccc(F)cc2)[C@H](C)CN([C@H](C)CO)C(=O)c2cc(NS(=O)(=O)c3ccc(F)cc3)ccc2O1 | -47.7 | -1.4 | 86.2 | / | / | / | /
CC=Cc1ccc2n(c1=O)C[C@@H]1[C@@H](CO)[C@H](C(=O)NC3CCC3)[C@H]2N1Cc1ccccc1 (mixture of isomers) | 4.2 | 4.4 | 8.6 | / | / | / | /
O=C(NCCCN1CCOCC1)[C@H]1[C@H](CO)[C@H]2Cn3c(ccc(C4=CCCCC4)c3=O)[C@@H]1N2 | / | 21.7 | 32.5 | / | / | / | /
COc1ccc(NC(=O)N2C[C@H](O)COC[C@H]3O[C@H](CC(=O)NCc4ccccc4OC)CC[C@@H]32)cc1 | -8.1 | / | -6.9 | / | / | / | /
COCC#Cc1ccc2c(c1)O[C@H](CN(C)Cc1ccccn1)[C@H](C)CN([C@H](C)CO)S2(=O)=O | -1.0 | 2.2 | 15.2 | / | / | / | /
CC(=O)NC[C@@H]1[C@H](c2ccc(-c3ccccc3F)cc2)[C@@H](CO)N1C(=O)C1CC1 | -1.3 | -3.4 | -7.8 | / | / | / | /
C[C@@H]1CN([C@@H](C)CO)C(=O)c2cc(NC(=O)Nc3ccc(C(F)(F)F)cc3)ccc2O[C@@H](C)CCCCO[C@@H]1CN(C)S(=O)(=O)c1cccs1 | -56.3 | 7.3 | 37.5 | / | / | / | /
Cc1ccc(S(=O)(=O)N(C)C[C@@H]2Oc3ccc(NC(=O)CCCCCC(=O)Nc4ccccc4N)cc3C(=O)N([C@@H](C)CO)C[C@H]2C)cc1 | -60.5 | -2.7 | / | / | / | / | /
C[C@@H](NC(=O)C[C@@H]1C[C@@H]2c3cc(NC(=O)Nc4ccccc4F)ccc3O[C@@H]2[C@H](CO)O1)c1ccccc1 | -8.6 | -8.8 | / | / | / | / | /
C[C@@H]1CN([C@@H](C)CO)S(=O)(=O)c2ccc(Br)cc2O[C@H]1CN(C)Cc1ccncc1 | -40.8 | 2.6 | 100.8* | 102.1* | 98.6* | 25.0 | 13.9
C[C@@H]1CCCCO[C@@H](CN(C)C(=O)Nc2ccc3c(c2)OCO3)[C@H](C)CN([C@@H](C)CO)C(=O)c2cc(NC(=O)C3CCCCC3)ccc2O1 | -24.9 | 0.0 | 16.5 | / | / | / | /
Cc1ccccc1S(=O)(=O)N1CCCCN2[C@H](CO)[C@@H](c3ccc(C#CCN(C)C)cc3)[C@@H]2C1 | -16.6 | -12.4 | 29.6 | / | / | / | /
CNC[C@H]1OCc2cnnn2CCCC(=O)N([C@@H](C)CO)C[C@H]1C | 1.0 | 5.1 | 119.8* | 28.9 | 60.2 | 10.7 | 0.7
